Source: the supplement of paper PMC12297408
Where a name gives a salt, the structure may show the parent alone. About 40 (3%) of roughly 1,300 compounds showed activity. For the sample, actives were picked, then their nearest neighbours and some compounds at random. Unmarked numbers belong to inactive results.

Test system: Plasmodium falciparum NF54/iGP1_RE9H ulg8 stage V gametocytes
Test: gametocyte viability (luciferase signal relative to DMSO control) (% of DMSO control); higher = less gametocytocidal activity, active = 50 or less
Conditions: exposure time: 72 h
In short: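 In 96-well plates holding nanolitre spots of compound (10 mM DMSO stocks), NF54/iGP1_RE9Hulg8 stage V gametocytes from day 12 were added at ~2.5% gametocytemia and 3% hematocrit in medium with 0.5% Albumax II, giving single wells at 10 µM or 1 µM. Incubation lasted 72 h at 37 °C. Each 90 µl sample then received 10 µl D-luciferin (30 mg/ml) before luminescence reading on an IVIS Lumina II, and viability was normalized to the mean of DMSO vehicle wells on the same plate.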

SMILES | gametocyte viability (concentration: 1 µM) | gametocyte viability (concentration: 10 µM)
CCOC(=O)c1ccc(OC(=O)CCCCCNC(=N)N)cc1 [Gabexate mesilate] | 88.8 | 92
CCCc1cc(C(N)=S)ccn1 [Prothionamide] | 93.7 | 95.2
COCCc1ccc(OCC(O)CNC(C)C)cc1 (racemic) [Metoprolol-(+,-) (+)-tartrate salt] | 94 | 94
Clc1ccc(C(Cn2ccnc2)OCc2c(Cl)cccc2Cl)c(Cl)c1 (centres undefined) [Isoconazole] | 91.2 | 90.9
N#CC(c1ccc(Cl)cc1)c1c(Cl)cc(-n2ncc(=O)[nH]c2=O)cc1Cl (centres undefined) [Diclazuril] | 92.9 | 91.4
C=CC1=C(C(=O)O)N2C(=O)[C@@H](NC(=O)/C(=N\O)c3csc(N)n3)[C@H]2SC1 [Cefdinir] | 80.8 | 83.8
OCCN(CCO)c1nc(N2CCCCC2)c2nc(N(CCO)CCO)nc(N3CCCCC3)c2n1 [Dipyridamole] | 64.1 | 41.1 (active)
CC=C(C)C(=O)OC1C(OC(C)=O)C2(CO)C(O)CC3(C)C(=CCC4C5(C)CCC(OC6OC(C(=O)O)C(OC7OC(CO)C(O)C(O)C7O)C(O)C6OC6OC(CO)C(O)C(O)C6O)C(C)(CO)C5CCC43C)C2CC1(C)C (stereo not drawn) [Beta-Escin] | 90.1 | 93.2
CN1CCN(CC(=O)N2c3ccccc3C(=O)Nc3cccnc32)CC1 [Pirenzepine dihydrochloride] | 86.5 | 83.3
Cc1cc(C(C)(C)C)c(O)c(C)c1CC1=NCCN1 [Oxymetazoline hydrochloride] | 89.6 | 90.7
CN1CCc2c(c3ccccc3n2Cc2ccccc2)C1 [Mebhydroline 1,5-naphtalenedisulfonate] | 88.8 | 83.3
O=C1c2cccc3c2[C@H](CCC3)CN1[C@@H]1CN2CCC1CC2 [Palonosetron hydrochloride] | 85.5 | 81.6
C[N+]1(C)CCC(=C(c2ccccc2)c2ccccc2)CC1 [Diphemanil methylsulfate] | 87 | 83
CC1c2cccc(O)c2C(O)=C2C(=O)C3(O)C(O)=C(C(N)=O)C(=O)C(N(C)C)C3C(O)C21 (centres undefined) [Doxycycline hydrochloride] | 94.5 | 92.2
Cc1ccc(S(=O)(=O)NC(=O)NN2CC3CCCC3C2)cc1 (centres undefined) [Gliclazide] | 91.8 | 88.7
CCN(CC)CCCC(C)Nc1ccnc2cc(Cl)ccc12 (centres undefined) [Chloroquine diphosphate] | 82.8 | 86.8
O=c1[nH]c(=O)n(C2CCCO2)cc1F (centres undefined) [Tegafur] | 82.6 | 82.6
CCOC(=O)[C@H](CCc1ccccc1)N[C@@H](C)C(=O)N1CCC[C@H]1C(=O)O [Enalapril maleate] | 81.9 | 86.7
Cc1c(Cl)cccc1Nc1ccccc1C(=O)O [Tolfenamic acid] | 83.6 | 90.8

SMILES | gametocyte viability (concentration: 1 µM) | gametocyte viability (concentration: 10 µM)
CN(C)[C@@H]1C(=O)C(C(=O)NCNCCCC[C@H](N)C(=O)O)=C(O)[C@@]2(O)C(=O)C3=C(O)c4c(O)cccc4[C@@](C)(O)[C@H]3C[C@@H]12 [Lymecycline] | 88.7 | 84.6
O=C1NCCN1CCN1CCC(c2cn(-c3ccc(F)cc3)c3ccc(Cl)cc23)CC1 [Sertindole] | 97.7 | 82.3
CCOC(=O)N1CCC(=C2c3ccc(Cl)cc3CCc3cccnc32)CC1 [Loratadine] | 86 | 87.7
CCOC(=O)NNc1nncc2ccccc12 [Todralazine hydrochloride] | 86.1 | 76.5
CC(C)(C#N)c1cc(Cn2cncn2)cc(C(C)(C)C#N)c1 [Anastrozole] | 77.6 | 45.8 (active)
OC(Cn1cncn1)(Cn1cncn1)c1ccc(F)cc1F [Fluconazole] | 83.4 | 86.9
NC(=O)c1ccc[n+]([C@@H]2O[C@H](COP(=O)([O-])OP(=O)(O)OC[C@H]3O[C@@H](n4cnc5c(N)ncnc54)[C@H](O)[C@@H]3O)[C@@H](O)[C@H]2O)c1 [Nadide] | 85.3 | 79.3
CCCCC(O)c1ccccc1 (centres undefined) [Fenipentol] | 82 | 82.9
C[C@]12CC[C@@H]3c4ccc(O)cc4C[C@@H](CCCCCCCCC[S+]([O-])CCCC(F)(F)C(F)(F)F)[C@H]3[C@@H]1CC[C@@H]2O (some centres undefined) [Fulvestrant] | 90.3 | 84.7
Cc1scc2c1N(C(=O)CN1CCN(C)CC1)c1ccccc1NC2=O [Telenzepine dihydrochloride] | 97.8 | 96.3
CC1(O)CCOC(=O)C1 (centres undefined) [Mevalonic-D, L acid lactone] | 86.7 | 93.8
CC#C[C@]1(O)CC[C@H]2[C@@H]3CCC4=CC(=O)CCC4=C3[C@@H](c3ccc(N(C)C)cc3)C[C@@]21C [Mifepristone] | 83.1 | 83.2
CCN(CC)CCNC(C(=O)OCCC(C)C)c1ccccc1 (stereo not drawn) [Camylofine chlorhydrate] | 79.9 | 85.5
COc1ccccc1N1CCN(CCCNc2cc(=O)n(C)c(=O)n2C)CC1 [Urapidil hydrochloride] | 75.6 | 48.5 (active)
CCC(=O)OCC(=O)[C@@]1(OC(=O)CC)[C@H](C)C[C@H]2[C@H]3[C@H]([C@@H](O)C[C@@]21C)[C@@]1(C)C=CC(=O)C=C1C[C@H]3Cl [Alclometasone dipropionate] | 83.6 | 78.3
CSc1ccc2c(c1)N(CCC1CCCCN1C)c1ccccc1S2 (centres undefined) [Thioridazine hydrochloride] | 87.7 | 30.1 (active)
C#C[C@]1(O)CC[C@H]2[C@@H]3CCC4=C(CCC(=O)C4)[C@H]3CC[C@@]21C [Norethynodrel] | 83.2 | 68.7
Cc1cccn2c(=O)c(-c3nnn[nH]3)cnc12 [Pemirolast potassium] | 80.6 | 84.7
